This note sets out measurements from PubChem BioAssay (NCATS).

Where “and” joins values, the source holds several entries; their conditions need not be identical. Equal values may be shown once. Results filed as inconclusive are left out. Where a call stands in place of a potency, no number is given. Calls of active or inactive are those of the source.

Sequence of Glucocorticoid receptor (Homo sapiens) (P04150 whole entry, looked up): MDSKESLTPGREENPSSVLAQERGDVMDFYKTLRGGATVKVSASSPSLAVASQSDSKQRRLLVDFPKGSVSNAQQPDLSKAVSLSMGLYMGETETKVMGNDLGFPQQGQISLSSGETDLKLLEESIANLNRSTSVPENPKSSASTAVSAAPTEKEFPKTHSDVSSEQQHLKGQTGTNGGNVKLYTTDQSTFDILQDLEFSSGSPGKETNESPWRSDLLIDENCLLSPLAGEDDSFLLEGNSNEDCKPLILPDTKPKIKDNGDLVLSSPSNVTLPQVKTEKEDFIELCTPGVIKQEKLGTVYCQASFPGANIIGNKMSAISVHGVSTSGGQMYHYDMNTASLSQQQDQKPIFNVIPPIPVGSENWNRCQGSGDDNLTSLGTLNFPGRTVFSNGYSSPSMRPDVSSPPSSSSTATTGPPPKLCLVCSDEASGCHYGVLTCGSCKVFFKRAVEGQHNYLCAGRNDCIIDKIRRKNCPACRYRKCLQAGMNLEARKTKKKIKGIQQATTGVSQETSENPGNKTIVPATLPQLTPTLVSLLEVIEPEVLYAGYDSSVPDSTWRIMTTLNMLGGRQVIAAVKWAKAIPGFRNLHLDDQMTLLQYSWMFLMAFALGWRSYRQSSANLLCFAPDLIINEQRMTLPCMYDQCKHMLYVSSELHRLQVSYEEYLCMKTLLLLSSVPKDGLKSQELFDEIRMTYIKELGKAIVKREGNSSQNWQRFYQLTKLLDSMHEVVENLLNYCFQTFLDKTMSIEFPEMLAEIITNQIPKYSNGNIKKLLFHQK

The first experiment has as its target Glucocorticoid receptor (Homo sapiens) (UniProt P04150). As to the kind of experiment: qHTS assay for small molecule agonists of glucocorticoid receptor signaling (AID 588532; active = well fitted curve in the direction sought with a large enough effect in the signal ratio, with a control signal flat; the % refers to the signal ratio). To be noted: HeLa MMTV-bla, beta-lactamase ratio, agonist, 18 h; activation: stronger effect = higher value, percent of dexamethasone control, DMSO zero. The gist of the method:
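Using MMTV-bla HeLa cells in medium with 1% stripped FBS and 25 mM HEPES, compounds were titrated and incubated overnight-length (18 h). Beta-lactamase cleavage of CCF4 was quantified by dual-emission fluorescence.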
Background: In qHTS, concentration-response curves come from the screen itself.
For the compound `O=S(=O)(c1ccc(O)cc1)c1ccc(O)cc1`, the activation is -0.412% (inactive). Same read-out and setting: in the case of `COc1ccc(O)c(C(C)(C)C)c1` it was -14% (inactive). As to `O=[N+]([O-])c1ccc(Oc2ccc(C(F)(F)F)cc2[N+](=O)[O-])cc1`, the activation is -2.99% (inactive). In the case of `Cc1ccccc1C(=O)Nc1cccc(OC(C)C)c1`, the activation is 2.19% (inactive). The same measure, in the same setting: in the case of `CCOc1ccc(C(C)(C)COCc2cccc(Oc3ccccc3)c2)cc1` it was -0.996% (inactive); in that of `O=c1[nH]c2ccccc2c(=O)o1`, -0.7% (inactive). For the compound `COc1ccc(C(O)(c2cncnc2)C2CC2)cc1` (stereo not drawn), the activation is -6.63% (inactive). On the same count and under the same terms, in the case of `C=CC1(C)OC(=O)N(c2cc(Cl)cc(Cl)c2)C1=O` (stereo not drawn) it was -11.4% (inactive).

On to `COC(=O)c1ccccc1CS(=O)(=O)NC(=O)Nc1nc(OC)cc(OC)n1`, for which the activation is -0.772% (inactive). Take `CCCCN(CC)C(=O)SCCC`: the activation was 4.14% (inactive).

`NS(=O)(=O)C(F)(F)C(F)(F)C(F)(F)C(F)(F)C(F)(F)C(F)(F)C(F)(F)C(F)(F)F`: the activation is -2.51% (inactive). `CCOP(=O)(NC(C)C)Oc1ccc(S(C)=O)c(C)c1` (stereo not drawn): the activation was -7.67% (inactive). As for `COP(=S)(OC)Oc1nc(Cl)c(Cl)cc1Cl`, the activation was 1.34% (inactive). Turning to `CCOP(=O)(O)C(N)=O`, the activation is 4.17% (inactive). On the same count and under the same terms, in the case of `Clc1ccc(C(Cl)(Cl)Cl)cc1` it was 0.824% (inactive); in that of `CCNc1nc(NC(C)(C)C)nc(SC)n1`, 4.35% (inactive). With `CC1CCCCC1NC(=O)Nc1ccccc1` (stereo not drawn), the activation is -3.51% (inactive). For the compound `CCOP(=S)(OCC)SCC(=O)NC(C)C`, the activation is 3% (inactive). On to `CCOc1nc(NC)nc(NC(=O)NS(=O)(=O)c2ccccc2C(=O)OC)n1`, for which the activation is 15% (inactive).

For the compound `C/C(=N\NC(=O)Nc1cc(F)cc(F)c1)c1ncccc1C(=O)O`, the activation is 10.9% (inactive) and -10.6% (inactive). With `C=CCC1=C(C)[C@@H](OC(=O)[C@@H]2[C@@H](C=C(C)C)C2(C)C)CC1=O`, the activation is 1.31% (inactive). On to `COP(=S)(OC)Oc1ccc([N+](=O)[O-])c(C)c1`, for which the activation was -13.6% (inactive). Take `CCCCC(CC)C(=O)Cl` (stereo not drawn): the activation is -0.757% (inactive). For the compound `CNC(=O)Oc1ccc(N(C)C)c(C)c1`, the activation was -10.5% (inactive).

A further experiment shares this target. As to the kind of experiment: qHTS assay for small molecule antagonists of glucocorticoid receptor signaling (AID 588533; active = well fitted inhibition curve with a large enough effect in the signal ratio, with a control signal flat, not every such curve was filed as active; the % refers to the signal ratio;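 note: cells stimulated with 2 nM dexamethasone as agonist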). The note with it: HeLa MMTV-bla, GRE beta-lactamase ratio, antagonist mode, 18 h; series mostly up to 76.8 µM. The gist of the method: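 Antagonist-mode qHTS: compound titrations added to GRE-bla HeLa cells, then dexamethasone 2 nM final; 18 h, 37 C. CCF4 FRET fluorescence normalized to dexamethasone and DMSO; IC50 from Hill fit.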
In the case of `O=S(=O)(c1ccc(O)cc1)c1ccc(O)cc1`, the Potency result is “inactive”. Regarding `COc1ccc(O)c(C(C)(C)C)c1`, the Potency result was “inactive”. For `O=[N+]([O-])c1ccc(Oc2ccc(C(F)(F)F)cc2[N+](=O)[O-])cc1`, the Potency result is “inactive”. On to `Cc1ccccc1C(=O)Nc1cccc(OC(C)C)c1`, for which the Potency entry is “inactive”. Consider `CCOc1ccc(C(C)(C)COCc2cccc(Oc3ccccc3)c2)cc1`, for which the Potency result was “inactive”. With `O=c1[nH]c2ccccc2c(=O)o1`, the Potency entry was “inactive”.

On to `C=CC1(C)OC(=O)N(c2cc(Cl)cc(Cl)c2)C1=O` (stereo not drawn), for which the Potency result was “inactive”.

`COC(=O)c1ccccc1CS(=O)(=O)NC(=O)Nc1nc(OC)cc(OC)n1`: the Potency entry is “inactive”. On the same count and under the same terms, in the case of `CCCCN(CC)C(=O)SCCC` it was “inactive”; in that of `NS(=O)(=O)C(F)(F)C(F)(F)C(F)(F)C(F)(F)C(F)(F)C(F)(F)C(F)(F)C(F)(F)F`, “inactive”; in that of `CCOP(=O)(NC(C)C)Oc1ccc(S(C)=O)c(C)c1` (stereo not drawn), “inactive”. On the same count and under the same terms, in the case of `COP(=S)(OC)Oc1nc(Cl)c(Cl)cc1Cl` it was “inactive”. As to `CCOP(=O)(O)C(N)=O`, the Potency result is “inactive”.

As for `COC(=O)c1ccccc1S(=O)(=O)NC(=O)N(C)c1nc(C)nc(OC)n1`, the Potency entry was “inactive”. `Clc1ccc(C(Cl)(Cl)Cl)cc1`: the Potency entry is “inactive”. For `COCc1cnc(C2=NC(C)(C(C)C)C(=O)N2)c(C(=O)O)c1` (stereo not drawn), the Potency result is “inactive”. As to `Clc1ccc([C@]2(Cn3cncn3)C[C@H](Br)CO2)c(Cl)c1`, the Potency result was “inactive”.

`CCNc1nc(NC(C)(C)C)nc(SC)n1`: the Potency entry was “inactive”. Consider `CCCCC(CC)COC(=O)Cl` (stereo not drawn), for which the Potency result is “inactive”. On to `CC1CCCCC1NC(=O)Nc1ccccc1` (stereo not drawn), for which the Potency entry was “inactive”. Consider `CCOP(=S)(OCC)SCC(=O)NC(C)C`, for which the Potency result was “inactive”. Regarding `CCOc1nc(NC)nc(NC(=O)NS(=O)(=O)c2ccccc2C(=O)OC)n1`, the Potency result is “inactive”. Same read-out and setting: in the case of `C/C(=N\NC(=O)Nc1cc(F)cc(F)c1)c1ncccc1C(=O)O` it was “inactive”; in that of `C=CCC1=C(C)[C@@H](OC(=O)[C@@H]2[C@@H](C=C(C)C)C2(C)C)CC1=O`, “inactive”.

With `COP(=S)(OC)Oc1ccc([N+](=O)[O-])c(C)c1`, the Potency entry was “inactive”. `CCCCC(CC)C(=O)Cl` (stereo not drawn): the Potency entry is “inactive”. For `CC(Oc1cc(Cl)c(Cl)cc1Cl)C(=O)O` (stereo not drawn), the Potency entry is “inactive”. On the same count and under the same terms, in the case of `Nc1ccc([N+](=O)[O-])cc1Cl` it was “inactive”; in that of `CNC(=O)Oc1ccc(N(C)C)c(C)c1`, “inactive”.
